Lamin A splicing: qHTS Assay for Modulators of Lamin A Splicing | HeLa LMNA splicing GFP/RFP minigene ratio, 48 h | Potency, µM (titrated, usually from 46.1 µM), most hits filed as inhibitors | actives 0.01% (n = 200,000) | AID 1487, 2009; active = well fitted inhibition curve with a large enough effect in the signal ratio, with a control signal flat, not every such curve was filed as active; inconclusive = small, poorly fitted or top-dose-only effect, or effect the other way, or a change in a side signal; the % refers to the signal ratio
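S3 HeLa cells stably expressing lamin A-EGFP splicing minigene plus DsRed2, 600 cells/well, 48 h compound exposure at 37C. Laser-scanning cytometry; analysed as GFP (500-530 nm)/RFP (575-640 nm) total intensity ratio; 0.5% DMSO vehicle.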
N370S GC mod: qHTS Assay for Inhibitors and Activators of N370S glucocerebrosidase as a Potential Chaperone Treatment of Gaucher Disease; Potency, µM (doses to about 59.4 µM), usual class: inhibitors; Lysosomal acid glucosylceramidase (Homo sapiens), P04062; AID 2101, 2009; actives 0.092% (n = 330,000); N370S GC spleen homogenate, 4MU-glucoside fluorescence
GAA inhib: qHTS Assay for Inhibitors of Human alpha-Glucosidase as a Potential Chaperone Treatment of Pompe Disease; Lysosomal alpha-glucosidase (Homo sapiens), P10253; purified human GAA, 4-MU-alpha-glucoside fluorescence; Potency, µM (doses to about 76.9 µM), actives largely listed as inhibitors; actives 0.005% (n = 200,000)
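Enzyme (4 nM final) mixed with compound (up to 77 uM), then 4-MU-alpha-D-pyranoside (400 uM final) added; 20 min at room temperature, pH 5.0. Reaction stopped at pH 10, fluorescence read, AC50 derived by Hill fit.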
aGlu spleen mod: qHTS Assay for Inhibitors and Activators of Human alpha-Glucosidase From Spleen Homogenate; Lysosomal alpha-glucosidase (Homo sapiens), P10253; human spleen homogenate, 4-MU-alpha-glucoside fluorescence; Potency, µM (titrated, usually from 79.9 µM), hits mostly inhibitors; actives 0.006% (n = 240,000)
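Human spleen homogenate (1 ug) incubated with compounds and 1 mM 4-methylumbelliferyl-alpha-D-glucopyranoside in pH 5.0 citrate/phosphate buffer, 37 C, 40 min. Stopped at pH 10; 4-MU fluorescence (Ex 365/Em 440 nm); AC50 by Hill fit.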
KinaseGlo FLuc: Counterscreen for Luciferase (Kinase-Glo TM) Inhibition | Luciferin 4-monooxygenase (Photuris pensylvanica), Q27757 | Kinase-Glo luciferase, ATP luminescence, 8 min | Potency, µM (series often up to 38.3 µM), usual class: inhibitors | actives 0.28% (n = 200,000) | AID 1379, 2008; note: nearly all actives have a fitted effect of over 60% in size
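Substrate mix (final 50 mM imidazole pH 7.2, 50 mM KCl, 7 mM MgCl2, 10 uM ATP, 0.01% Tween 20, 0.05% BSA) plus pin-tool compound, then Kinase-Glo detection mix; 8 min ambient, luminescence read.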
GAA glycogen: qHTS Assay for Inhibitors and Activators of Human alpha-Glucosidase Cleavage of Glycogen; Lysosomal alpha-glucosidase (Homo sapiens), P10253; recombinant GAA, glycogen substrate, Amplex Red glucose oxidase fluorescence; Potency, µM (doses to about 76.4 µM), most hits filed as inhibitors; actives 0.38% (n = 300,000); AID 2100, 2009;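 note: the screen sought inhibitors and activators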
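Recombinant enzyme (4 nM final) with compounds titrated up to 77 uM and bovine liver glycogen (30 ug) in citrate pH 5.0, 0.01% Tween-20, 37 C 40 min. Released glucose detected by Amplex Red/glucose oxidase (Ex 573/Em 610); AC50 from Hill fits.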
Large screens that a line does not name were inactive. In the library only some 0.52% were active in any assay of this set; here they are far more common. Unless noted, calls come from the whole dose curve; as a rule, active = well fitted curve in the direction sought with a large enough effect; inconclusive = small, poorly fitted or top-dose-only effect, or another doubt; inactive = no such curve, though single readings can be large; an effect the other way counts as inactive or inconclusive.

CC12C=C(/C=C/CCc3ccco3)C(C)(C1)[C@H](CCc1ccco1)CC2=O (stereo partly specified)	none (no result: Lamin A splicing, GAA inhib, GAA glycogen)
COc1ccc(NC(=O)Nc2ccccc2F)cc1	KinaseGlo FLuc inconclusive
Cc1cc(O)c(C(C)C)cc1NS(=O)(=O)c1ccccc1	GAA glycogen 9.9µM
CCCCCOC(=O)CSc1nc2sc3c(c2c(=O)n1Cc1ccccc1)CC(C)(CC)OC3 (stereo unspecified)	none (no result: Lamin A splicing, N370S GC mod, GAA inhib, aGlu spleen mod, KinaseGlo FLuc)
COc1ccc2c(c1)O[C@H](c1ccc3c(c1)OCO3)[C@@H](OC(=O)NCc1ccco1)C2=O	none (no result: Lamin A splicing, GAA inhib, GAA glycogen)
O=C(COc1ccc2ccccc2c1)N1CCN(c2ccccc2O)CC1	Lamin A splicing inconclusive, GAA glycogen 14.1µM
N#Cc1c(Cl)cccc1N1CCC(C(N)=O)CC1	GAA glycogen 4.4µM (no result: Lamin A splicing, GAA inhib, KinaseGlo FLuc)
O=C(Nc1ccc(CSc2ccccc2)cc1)c1ccccc1	none
O=C(CCCn1c(SCC(=O)c2ccc(O)c(O)c2)nc2ccccc2c1=O)NCC1CCCO1 (stereo unspecified)	GAA glycogen 5.6µM
C/C(=N\NC(=O)c1ccc(C)cc1C)c1ccc2c(c1)Nc1ccccc1S2	Lamin A splicing inconclusive, GAA glycogen inconclusive
COC(=O)CNc1c(-c2ccccn2)nc2ccc(Br)cn12	GAA glycogen inconclusive
Cc1cccc(C(=O)n2c(=S)nc3ccccn32)c1	GAA inhib inconclusive, KinaseGlo FLuc 14µM
CCc1cc2c(Nc3ccccc3O)nc(C)nc2s1	none (no result: Lamin A splicing, GAA inhib, aGlu spleen mod, KinaseGlo FLuc)
COC(=O)c1cc(Cl)ccc1NC(=O)CSc1ncc(S(=O)(=O)c2ccc(Br)cc2)c(=O)[nH]1	none (no result: Lamin A splicing, N370S GC mod, GAA inhib, aGlu spleen mod, KinaseGlo FLuc)
Cc1cccc(NC(=O)c2ccc(-n3c(C)nnc3C)cc2)c1	none (no result: N370S GC mod, GAA inhib, aGlu spleen mod, KinaseGlo FLuc, GAA glycogen)
Cc1ccc(S(=O)(=O)Nc2cc(C)c(O)c(S(=O)(=O)c3ccc(C)cc3)c2)cc1	GAA glycogen 11µM
CC(=O)c1ccc2c(c1)Nc1ccccc1S2	GAA glycogen 31µM
O=C(Nc1cc(S(=O)(=O)N2CCOCC2)ccc1N1CCCC1)c1cc(=O)[nH]c2ccccc12	aGlu spleen mod 10µM, GAA glycogen inconclusive (no result: Lamin A splicing, GAA inhib, KinaseGlo FLuc)
N#Cc1ccc(-c2csc(NNC(=O)c3ccccc3)n2)cc1	Lamin A splicing inconclusive, GAA glycogen 28.2µM
CC(C)C(C)(C#N)NC(=O)CSc1nc2scc(-c3ccco3)c2c(=O)n1-c1ccccc1 (stereo unspecified)	N370S GC mod inconclusive
CCCC[C@H](NC(=O)[C@@H]1CCCN1C(=O)[C@H]1CCCN1C(=O)[C@H](Cc1ccccc1)NC(=O)[C@@H](Cc1c[nH]c2ccccc12)NC(=O)[C@H](C)NC(=O)[C@H](CCCN=C(N)N)NC(=O)OC(C)(C)C)C(N)=O	N370S GC mod 2.8µM (no result: Lamin A splicing, GAA inhib, KinaseGlo FLuc, GAA glycogen)
O=C(Nc1ccc(Cl)c(Cl)c1)N(CCCN1CCOCC1)Cc1cccs1	N370S GC mod 12.6µM
COC(=O)c1[nH]c2ccc(Cl)cc2c1NC(=O)Oc1ccccc1	GAA glycogen 24.9µM
COc1ccc(S(=O)(=O)Nc2cc(S(=O)(=O)c3ccccc3)c(O)cc2C)cc1	none (no result: Lamin A splicing, GAA inhib, aGlu spleen mod, KinaseGlo FLuc)
COc1ccc2c(/C=N/NS(=O)(=O)c3ccc(C)cc3)c[nH]c2c1	GAA glycogen 8.91µM (no result: Lamin A splicing, GAA inhib, KinaseGlo FLuc)
Cc1ccccc1NC(=O)CC1SC(=O)N(c2ccccc2)C1=O (stereo unspecified)	GAA glycogen 25µM
CCOC(=O)CNc1c(-c2ccccc2)nc2ccc(Cl)cn12	GAA glycogen 4.47µM
Cc1nc(N2CCOCC2)c2c(C(=O)N(C)Cc3ccccc3)c(C)oc2n1	none (no result: N370S GC mod, GAA inhib, aGlu spleen mod, KinaseGlo FLuc, GAA glycogen)
O=C(Nc1c(-c2ccccc2)nc2ccc(Cl)cn12)c1cccs1	Lamin A splicing inconclusive
CCOc1ccc(-c2cc3nc(C4CCN(C(=O)OC(C)(C)C)CC4)c(C(=O)Nc4ccc(C)cc4C)cn3n2)cc1	GAA glycogen 35µM (no result: Lamin A splicing, N370S GC mod, GAA inhib, aGlu spleen mod, KinaseGlo FLuc)
CC(C)(C)c1cc(CNC2CS(=O)(=O)C[C@@H]2O)cc(C(C)(C)C)c1O (stereo partly specified)	N370S GC mod inconclusive, GAA glycogen 16µM

Assay outcomes as filed in PubChem BioAssay.
